Source: the supplement of paper PMC11732987, “Enantioselective OTUD7B fragment discovery through chemoproteomics screening and high-throughput optimisation” (Communications Chemistry, 2025)

Legend:
Assay in all cases: log2 ratio of Biotin-Ahx-Ub-VS probe labelling (fragment/DMSO); higher = less target engagement (more negative = stronger competition), active = hit call of the paper (q ≤ 0.05, log2 ratio ≤ -1)
Conditions in all cases: compound concentration: 200 uM; treatment time: 3 h
USP34 = USP34 (UniProt Q70CQ2)
Sequence of USP34 (Q70CQ2 whole entry, the tested form may be a part): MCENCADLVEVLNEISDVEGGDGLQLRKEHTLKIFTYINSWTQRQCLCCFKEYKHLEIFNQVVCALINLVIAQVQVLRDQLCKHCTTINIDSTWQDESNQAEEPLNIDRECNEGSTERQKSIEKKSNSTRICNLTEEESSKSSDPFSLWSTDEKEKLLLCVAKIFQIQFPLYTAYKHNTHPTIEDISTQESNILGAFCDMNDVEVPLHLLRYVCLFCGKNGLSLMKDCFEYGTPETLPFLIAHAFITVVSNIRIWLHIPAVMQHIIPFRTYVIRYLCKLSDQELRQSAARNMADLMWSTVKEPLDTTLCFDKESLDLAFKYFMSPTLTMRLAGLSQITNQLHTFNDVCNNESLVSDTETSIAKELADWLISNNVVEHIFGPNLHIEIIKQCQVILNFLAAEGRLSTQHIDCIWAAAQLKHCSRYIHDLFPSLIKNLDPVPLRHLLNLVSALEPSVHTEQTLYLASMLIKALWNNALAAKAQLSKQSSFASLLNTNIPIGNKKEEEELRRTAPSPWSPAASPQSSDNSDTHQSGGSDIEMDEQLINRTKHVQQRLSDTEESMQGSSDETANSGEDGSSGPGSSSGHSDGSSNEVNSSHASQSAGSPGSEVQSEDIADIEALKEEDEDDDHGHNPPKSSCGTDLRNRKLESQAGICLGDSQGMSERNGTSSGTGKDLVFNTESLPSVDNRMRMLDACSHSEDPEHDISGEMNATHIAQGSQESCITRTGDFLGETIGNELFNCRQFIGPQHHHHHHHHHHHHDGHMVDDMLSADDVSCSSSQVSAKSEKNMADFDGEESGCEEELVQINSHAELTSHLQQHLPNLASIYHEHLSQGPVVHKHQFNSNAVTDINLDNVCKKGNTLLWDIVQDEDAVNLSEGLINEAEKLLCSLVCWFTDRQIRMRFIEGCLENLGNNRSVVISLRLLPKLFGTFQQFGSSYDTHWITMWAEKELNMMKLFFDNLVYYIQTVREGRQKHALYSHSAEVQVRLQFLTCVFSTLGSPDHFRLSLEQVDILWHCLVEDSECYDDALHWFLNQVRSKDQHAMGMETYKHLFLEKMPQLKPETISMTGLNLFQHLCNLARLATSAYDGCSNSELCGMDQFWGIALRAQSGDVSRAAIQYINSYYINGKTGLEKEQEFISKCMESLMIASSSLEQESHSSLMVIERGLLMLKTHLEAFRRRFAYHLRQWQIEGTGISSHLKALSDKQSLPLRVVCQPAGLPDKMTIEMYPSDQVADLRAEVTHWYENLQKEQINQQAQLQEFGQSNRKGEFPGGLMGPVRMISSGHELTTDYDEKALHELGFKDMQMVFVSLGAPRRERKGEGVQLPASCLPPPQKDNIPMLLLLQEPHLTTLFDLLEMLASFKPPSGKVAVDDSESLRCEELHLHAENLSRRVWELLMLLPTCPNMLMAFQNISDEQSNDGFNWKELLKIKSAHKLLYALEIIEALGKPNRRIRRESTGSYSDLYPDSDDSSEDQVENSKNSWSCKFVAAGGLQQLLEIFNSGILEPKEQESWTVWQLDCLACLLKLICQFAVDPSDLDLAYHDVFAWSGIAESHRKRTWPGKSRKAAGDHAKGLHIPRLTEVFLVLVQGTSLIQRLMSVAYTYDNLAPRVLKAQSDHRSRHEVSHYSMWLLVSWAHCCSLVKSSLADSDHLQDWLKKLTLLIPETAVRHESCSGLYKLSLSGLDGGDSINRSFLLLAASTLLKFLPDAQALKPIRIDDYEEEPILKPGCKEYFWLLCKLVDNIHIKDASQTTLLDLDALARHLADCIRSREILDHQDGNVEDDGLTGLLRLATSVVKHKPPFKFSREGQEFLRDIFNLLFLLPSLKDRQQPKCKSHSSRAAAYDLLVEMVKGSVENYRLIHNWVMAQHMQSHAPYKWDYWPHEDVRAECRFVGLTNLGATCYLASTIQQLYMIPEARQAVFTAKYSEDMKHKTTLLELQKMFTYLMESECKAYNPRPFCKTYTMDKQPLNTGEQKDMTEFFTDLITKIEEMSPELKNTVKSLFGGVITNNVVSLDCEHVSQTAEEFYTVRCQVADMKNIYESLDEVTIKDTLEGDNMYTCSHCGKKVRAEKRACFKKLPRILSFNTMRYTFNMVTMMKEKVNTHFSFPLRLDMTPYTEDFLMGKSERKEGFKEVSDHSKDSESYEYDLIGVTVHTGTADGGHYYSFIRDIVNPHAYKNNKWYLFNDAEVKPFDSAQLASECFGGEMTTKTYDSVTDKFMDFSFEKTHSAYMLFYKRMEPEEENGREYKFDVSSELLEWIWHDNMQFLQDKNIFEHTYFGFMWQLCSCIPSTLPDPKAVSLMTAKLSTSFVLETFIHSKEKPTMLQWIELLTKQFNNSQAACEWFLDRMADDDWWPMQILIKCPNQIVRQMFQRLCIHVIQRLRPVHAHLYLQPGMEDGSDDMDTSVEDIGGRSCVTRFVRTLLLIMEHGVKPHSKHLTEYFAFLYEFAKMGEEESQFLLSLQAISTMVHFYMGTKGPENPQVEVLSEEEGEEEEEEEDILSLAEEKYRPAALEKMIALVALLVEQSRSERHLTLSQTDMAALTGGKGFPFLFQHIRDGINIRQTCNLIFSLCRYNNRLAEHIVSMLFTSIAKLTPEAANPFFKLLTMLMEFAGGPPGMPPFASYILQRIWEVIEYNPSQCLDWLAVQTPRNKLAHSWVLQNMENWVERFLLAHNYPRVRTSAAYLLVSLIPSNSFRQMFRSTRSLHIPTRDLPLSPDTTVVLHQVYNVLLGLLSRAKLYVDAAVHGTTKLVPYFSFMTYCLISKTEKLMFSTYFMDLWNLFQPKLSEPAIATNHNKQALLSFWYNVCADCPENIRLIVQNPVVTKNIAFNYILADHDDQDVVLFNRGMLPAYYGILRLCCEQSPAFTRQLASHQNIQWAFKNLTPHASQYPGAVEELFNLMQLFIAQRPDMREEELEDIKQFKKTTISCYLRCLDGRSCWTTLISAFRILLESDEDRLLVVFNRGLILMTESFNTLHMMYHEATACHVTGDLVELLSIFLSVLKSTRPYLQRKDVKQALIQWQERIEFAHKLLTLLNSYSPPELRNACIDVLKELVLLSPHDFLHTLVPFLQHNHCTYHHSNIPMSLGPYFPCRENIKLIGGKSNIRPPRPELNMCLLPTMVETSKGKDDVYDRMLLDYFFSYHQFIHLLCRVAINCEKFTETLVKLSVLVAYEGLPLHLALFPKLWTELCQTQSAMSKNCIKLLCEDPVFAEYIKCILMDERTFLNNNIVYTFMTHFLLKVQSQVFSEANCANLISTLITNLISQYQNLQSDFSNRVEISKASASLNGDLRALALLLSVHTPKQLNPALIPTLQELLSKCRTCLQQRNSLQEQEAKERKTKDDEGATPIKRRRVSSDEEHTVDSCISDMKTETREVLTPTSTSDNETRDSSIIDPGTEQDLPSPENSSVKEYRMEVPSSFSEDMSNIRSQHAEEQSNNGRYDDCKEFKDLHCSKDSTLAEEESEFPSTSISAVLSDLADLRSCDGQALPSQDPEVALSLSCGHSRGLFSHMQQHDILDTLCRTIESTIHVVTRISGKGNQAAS
Outline: (§1)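 Average log2 ratios of fragment over vehicle were obtained by unpaired t-test from global-median-normalised Spectronaut label-free quantities. Proteins with ≥2 unique peptides were included. HEK293T lysate (495 µg per sample) was treated in triplicate with fragment at 200 µM or vehicle for 3 h, then with Biotin-Ahx-Ub-VS at 0.5 µM final for 1 h, and labelled DUBs were NeutrAvidin-enriched and run by diaPASEF LC-MS/MS.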

USP36 = biological target: T1, USP36 (UniProt Q9P275)
T1 sequence (whole entry): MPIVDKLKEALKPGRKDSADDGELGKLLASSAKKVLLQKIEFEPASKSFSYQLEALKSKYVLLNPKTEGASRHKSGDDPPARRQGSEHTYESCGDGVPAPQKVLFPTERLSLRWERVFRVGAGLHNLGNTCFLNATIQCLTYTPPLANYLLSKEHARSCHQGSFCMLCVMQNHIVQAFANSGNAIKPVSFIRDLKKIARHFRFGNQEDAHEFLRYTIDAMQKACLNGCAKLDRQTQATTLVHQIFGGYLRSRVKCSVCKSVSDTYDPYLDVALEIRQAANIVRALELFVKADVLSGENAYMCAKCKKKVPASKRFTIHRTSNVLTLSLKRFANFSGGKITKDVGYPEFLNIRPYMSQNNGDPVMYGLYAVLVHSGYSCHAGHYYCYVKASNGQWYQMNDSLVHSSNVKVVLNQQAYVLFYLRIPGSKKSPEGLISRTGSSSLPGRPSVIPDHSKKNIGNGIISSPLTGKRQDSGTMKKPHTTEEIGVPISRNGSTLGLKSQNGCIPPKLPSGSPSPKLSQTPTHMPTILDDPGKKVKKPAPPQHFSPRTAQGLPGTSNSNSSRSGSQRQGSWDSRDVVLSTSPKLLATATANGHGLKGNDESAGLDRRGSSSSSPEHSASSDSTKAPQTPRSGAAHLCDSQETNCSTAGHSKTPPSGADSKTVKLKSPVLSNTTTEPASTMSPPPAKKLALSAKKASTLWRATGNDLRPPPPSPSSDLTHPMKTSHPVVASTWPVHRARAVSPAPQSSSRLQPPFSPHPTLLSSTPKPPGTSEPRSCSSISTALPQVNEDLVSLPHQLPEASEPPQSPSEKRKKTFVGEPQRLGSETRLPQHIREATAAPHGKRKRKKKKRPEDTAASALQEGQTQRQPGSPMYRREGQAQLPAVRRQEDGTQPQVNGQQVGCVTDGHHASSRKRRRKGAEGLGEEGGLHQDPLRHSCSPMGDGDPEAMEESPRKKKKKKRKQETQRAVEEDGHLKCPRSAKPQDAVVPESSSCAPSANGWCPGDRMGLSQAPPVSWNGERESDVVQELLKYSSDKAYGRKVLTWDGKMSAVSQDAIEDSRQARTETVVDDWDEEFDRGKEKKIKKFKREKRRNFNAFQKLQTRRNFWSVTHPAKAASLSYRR
Outline: as §1

USP38 = biological target: T2, USP38 (UniProt Q8NB14)
T2 sequence (whole entry): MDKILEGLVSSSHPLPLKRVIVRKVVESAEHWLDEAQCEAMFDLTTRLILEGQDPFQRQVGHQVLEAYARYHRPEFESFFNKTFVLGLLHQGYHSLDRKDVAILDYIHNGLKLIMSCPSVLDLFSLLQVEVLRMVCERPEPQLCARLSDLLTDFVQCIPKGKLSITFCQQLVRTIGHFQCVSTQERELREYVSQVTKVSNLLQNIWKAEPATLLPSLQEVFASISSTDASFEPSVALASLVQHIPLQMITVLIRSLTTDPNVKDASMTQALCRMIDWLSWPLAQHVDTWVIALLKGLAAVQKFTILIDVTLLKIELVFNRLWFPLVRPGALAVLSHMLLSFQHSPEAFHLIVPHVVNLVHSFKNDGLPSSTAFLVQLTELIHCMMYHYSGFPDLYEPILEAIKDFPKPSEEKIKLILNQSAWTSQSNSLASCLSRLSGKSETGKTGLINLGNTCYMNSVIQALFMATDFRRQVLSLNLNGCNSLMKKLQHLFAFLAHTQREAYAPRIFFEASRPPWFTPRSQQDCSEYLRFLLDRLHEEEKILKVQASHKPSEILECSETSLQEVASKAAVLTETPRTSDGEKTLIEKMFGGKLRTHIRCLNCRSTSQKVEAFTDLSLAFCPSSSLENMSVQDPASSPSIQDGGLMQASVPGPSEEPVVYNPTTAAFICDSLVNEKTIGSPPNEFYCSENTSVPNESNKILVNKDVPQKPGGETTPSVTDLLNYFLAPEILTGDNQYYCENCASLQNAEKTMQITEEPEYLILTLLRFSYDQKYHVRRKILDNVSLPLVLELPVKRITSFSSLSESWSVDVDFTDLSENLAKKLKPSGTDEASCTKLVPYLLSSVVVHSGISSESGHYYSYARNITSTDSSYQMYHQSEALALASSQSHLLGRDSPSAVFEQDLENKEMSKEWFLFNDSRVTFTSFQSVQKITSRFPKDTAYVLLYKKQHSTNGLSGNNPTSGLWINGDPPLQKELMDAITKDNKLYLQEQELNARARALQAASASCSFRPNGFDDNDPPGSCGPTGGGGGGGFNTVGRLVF
Outline: as §1

USP39 = biological target: T3, USP39 (UniProt Q53GS9)
T3 sequence (whole entry): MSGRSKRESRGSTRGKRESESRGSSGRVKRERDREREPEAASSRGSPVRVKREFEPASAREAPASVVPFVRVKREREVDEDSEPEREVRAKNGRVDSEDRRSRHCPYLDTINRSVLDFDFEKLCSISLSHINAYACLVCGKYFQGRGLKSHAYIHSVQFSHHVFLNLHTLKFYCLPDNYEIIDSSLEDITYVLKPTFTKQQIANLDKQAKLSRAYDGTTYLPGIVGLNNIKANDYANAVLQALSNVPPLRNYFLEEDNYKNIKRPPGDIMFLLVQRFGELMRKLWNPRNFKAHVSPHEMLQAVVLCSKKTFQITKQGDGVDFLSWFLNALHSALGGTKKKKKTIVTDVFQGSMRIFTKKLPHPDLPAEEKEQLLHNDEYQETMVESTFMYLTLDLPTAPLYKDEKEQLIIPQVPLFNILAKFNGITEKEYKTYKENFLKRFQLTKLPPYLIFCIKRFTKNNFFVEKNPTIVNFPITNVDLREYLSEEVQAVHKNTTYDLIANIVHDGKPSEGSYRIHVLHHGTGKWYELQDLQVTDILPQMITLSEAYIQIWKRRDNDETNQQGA
Outline: as §1

USP4 = biological target: T4, USP4 (UniProt Q13107)
T4 sequence (whole entry): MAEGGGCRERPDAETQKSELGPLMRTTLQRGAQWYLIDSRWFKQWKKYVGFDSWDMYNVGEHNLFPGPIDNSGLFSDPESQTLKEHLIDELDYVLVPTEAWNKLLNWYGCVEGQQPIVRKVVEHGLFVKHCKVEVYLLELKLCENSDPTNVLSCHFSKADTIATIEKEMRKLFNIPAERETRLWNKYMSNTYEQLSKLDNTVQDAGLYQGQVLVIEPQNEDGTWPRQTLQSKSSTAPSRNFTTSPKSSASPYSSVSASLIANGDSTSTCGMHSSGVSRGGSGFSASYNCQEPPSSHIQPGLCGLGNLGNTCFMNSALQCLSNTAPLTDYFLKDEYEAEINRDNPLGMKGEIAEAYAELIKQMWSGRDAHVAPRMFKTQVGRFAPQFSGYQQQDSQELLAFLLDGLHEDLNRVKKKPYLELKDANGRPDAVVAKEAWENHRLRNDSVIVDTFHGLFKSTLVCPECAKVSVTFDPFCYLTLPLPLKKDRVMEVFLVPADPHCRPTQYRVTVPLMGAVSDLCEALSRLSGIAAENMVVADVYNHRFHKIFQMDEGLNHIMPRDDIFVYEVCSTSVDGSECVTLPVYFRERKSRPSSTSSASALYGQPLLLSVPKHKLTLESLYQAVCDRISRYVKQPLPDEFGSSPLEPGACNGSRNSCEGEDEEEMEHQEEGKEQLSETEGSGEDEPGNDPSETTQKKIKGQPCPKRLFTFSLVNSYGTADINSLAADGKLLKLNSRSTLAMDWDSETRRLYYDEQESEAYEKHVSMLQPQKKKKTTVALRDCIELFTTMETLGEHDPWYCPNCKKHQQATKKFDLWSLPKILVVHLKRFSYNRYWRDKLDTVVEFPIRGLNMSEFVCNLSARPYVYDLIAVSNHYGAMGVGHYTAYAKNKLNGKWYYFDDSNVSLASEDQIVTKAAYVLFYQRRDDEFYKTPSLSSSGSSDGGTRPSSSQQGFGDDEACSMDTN
Outline: as §1

Measured: log2 ratio of Biotin-Ahx-Ub-VS probe labelling

Cc1ccc(CN(C)C(=O)CCl)o1
inactive: USP34 -0.0329 | USP36 0.0474 | USP38 -0.0916 | USP39 0.287 | USP4 0.0471
